{"source": "the OligoGym collection", "assay_in_all_cases": "pooled miR-30 sensor sort-seq; sequence = guide strand", "conditions_in_all_cases": "shRNA", "key": {"[1]": {"target": "FIZ1"}, "[2]": {"target": "FNBP1L"}, "[3]": {"target": "FPGS"}, "[4]": {"target": "FTL"}, "[5]": {"target": "FZR1"}, "[6]": {"target": "GALNT14"}, "[7]": {"target": "GALNT7"}, "[8]": {"target": "GALNT12"}, "[9]": {"target": "GALE"}, "[10]": {"target": "GALNT9"}, "[11]": {"target": "GH2"}, "[12]": {"target": "GGH"}, "[13]": {"target": "GFPT2"}, "[14]": {"target": "GEMIN6"}}}
{"sequence": "TGGTTGGCTAGGTTGAAGCTGT", "values": [{"measurement": "sensor-assay potency score (higher = more potent)", "setting": "[1]", "result": -0.915}]}
{"sequence": "TATGATTCAAATAACACTGGGA", "values": [{"measurement": "sensor-assay potency score (higher = more potent)", "setting": "[2]", "result": 0.483}]}
{"sequence": "TTGGTCTGCGTTGCCTGTGGAT", "values": [{"measurement": "sensor-assay potency score (higher = more potent)", "setting": "[3]", "result": -1.06}]}
{"sequence": "TTCACTTCCTCATCTAGGAAGT", "values": [{"measurement": "sensor-assay potency score (higher = more potent)", "setting": "[4]", "result": -0.832}]}
{"sequence": "TACACTGCAGTGGTTGTCCTGT", "values": [{"measurement": "sensor-assay potency score (higher = more potent)", "setting": "[5]", "result": -0.434}]}
{"sequence": "TCATCTCTCAATGTAGTCCTGG", "values": [{"measurement": "sensor-assay potency score (higher = more potent)", "setting": "[6]", "result": 0.0167}]}
{"sequence": "TAGACTCTAAGTCCACTTCTAC", "values": [{"measurement": "sensor-assay potency score (higher = more potent)", "setting": "[7]", "result": -0.661}]}
{"sequence": "TTCTTCTCTTTGCACAGCGGGT", "values": [{"measurement": "sensor-assay potency score (higher = more potent)", "setting": "[8]", "result": -1.37}]}
{"sequence": "TTCTTCTAGCAGGATATCCGGG", "values": [{"measurement": "sensor-assay potency score (higher = more potent)", "setting": "[8]", "result": -0.589}]}
{"sequence": "TAATCATAACTTTTGATCCATC", "values": [{"measurement": "sensor-assay potency score (higher = more potent)", "setting": "[7]", "result": -1.43}]}
{"sequence": "TTTTGGTCCATTGCTGTCGGTC", "values": [{"measurement": "sensor-assay potency score (higher = more potent)", "setting": "[6]", "result": -1.13}]}
{"sequence": "TTTATTTTTAAATACTTTGGAA", "values": [{"measurement": "sensor-assay potency score (higher = more potent)", "setting": "[9]", "result": -0.203}]}
{"sequence": "ATTGACATCTCTGTCTTCCCTC", "values": [{"measurement": "sensor-assay potency score (higher = more potent)", "setting": "[7]", "result": 0.3}]}
{"sequence": "TTACTCACAGCAAACAGCCCAC", "values": [{"measurement": "sensor-assay potency score (higher = more potent)", "setting": "[8]", "result": -0.133}]}
{"sequence": "TTGTCGATCACGAAGAGCCCTC", "values": [{"measurement": "sensor-assay potency score (higher = more potent)", "setting": "[6]", "result": -0.543}]}
{"sequence": "TTCCAGTCTGTTCTGGTCCAGG", "values": [{"measurement": "sensor-assay potency score (higher = more potent)", "setting": "[6]", "result": -1.18}]}
{"sequence": "TTGGAAACAACCTCCATTCTTC", "values": [{"measurement": "sensor-assay potency score (higher = more potent)", "setting": "[6]", "result": 0.406}]}
{"sequence": "TGAACTTCTGATTCTCTGGGGC", "values": [{"measurement": "sensor-assay potency score (higher = more potent)", "setting": "[8]", "result": 0.682}]}
{"sequence": "ATTGCTGTCGGTCATCTCCATT", "values": [{"measurement": "sensor-assay potency score (higher = more potent)", "setting": "[6]", "result": -1.29}]}
{"sequence": "TTGGTGTTCTTTATATACGTGT", "values": [{"measurement": "sensor-assay potency score (higher = more potent)", "setting": "[6]", "result": -0.309}]}
{"sequence": "TTTCTGATCATCCACTTCTGCC", "values": [{"measurement": "sensor-assay potency score (higher = more potent)", "setting": "[10]", "result": -1.06}]}
{"sequence": "TTCTTTTGGAAACAACCTCCAT", "values": [{"measurement": "sensor-assay potency score (higher = more potent)", "setting": "[6]", "result": -0.965}]}
{"sequence": "TAACTTTTGATCCATCAGCTCC", "values": [{"measurement": "sensor-assay potency score (higher = more potent)", "setting": "[7]", "result": -0.72}]}
{"sequence": "TATCACTGTAGTCATCTACAAG", "values": [{"measurement": "sensor-assay potency score (higher = more potent)", "setting": "[8]", "result": -1.3}]}
{"sequence": "TCTTCTAGCAGGATATCCGGGG", "values": [{"measurement": "sensor-assay potency score (higher = more potent)", "setting": "[8]", "result": -0.323}]}
{"sequence": "TATAGTCAAAGCAGTAGTCTGT", "values": [{"measurement": "sensor-assay potency score (higher = more potent)", "setting": "[8]", "result": 0.11}]}
{"sequence": "TCGATCACATCAATCACCGGGC", "values": [{"measurement": "sensor-assay potency score (higher = more potent)", "setting": "[8]", "result": -0.0357}]}
{"sequence": "TTTTGAAGAGACGCTGTAGGGC", "values": [{"measurement": "sensor-assay potency score (higher = more potent)", "setting": "[9]", "result": 0.205}]}
{"sequence": "AACAGCAGCACCGTGATCCAGA", "values": [{"measurement": "sensor-assay potency score (higher = more potent)", "setting": "[6]", "result": -0.665}]}
{"sequence": "TTCGTGCTTGAATTAAACCTTC", "values": [{"measurement": "sensor-assay potency score (higher = more potent)", "setting": "[7]", "result": -0.485}]}
{"sequence": "TTACACTGGAGCTTGTCCCGGA", "values": [{"measurement": "sensor-assay potency score (higher = more potent)", "setting": "[8]", "result": 0.473}]}
{"sequence": "TTGACATCTCTGTCTTCCCTCA", "values": [{"measurement": "sensor-assay potency score (higher = more potent)", "setting": "[7]", "result": -0.191}]}
{"sequence": "TAGTCCTTTGTTCTGGAGCATC", "values": [{"measurement": "sensor-assay potency score (higher = more potent)", "setting": "[8]", "result": -1.37}]}
{"sequence": "TTCAGCTGCACGAACACTGTTG", "values": [{"measurement": "sensor-assay potency score (higher = more potent)", "setting": "[8]", "result": -0.106}]}
{"sequence": "TATGATAGGAGTCCTGATGGGC", "values": [{"measurement": "sensor-assay potency score (higher = more potent)", "setting": "[6]", "result": -0.477}]}
{"sequence": "TTTAATTACACTGTGGACTGTT", "values": [{"measurement": "sensor-assay potency score (higher = more potent)", "setting": "[7]", "result": 0.94}]}
{"sequence": "TTCTTTATTACTGAAATCGTCA", "values": [{"measurement": "sensor-assay potency score (higher = more potent)", "setting": "[7]", "result": -0.232}]}
{"sequence": "TTATTCTTCTAATAGACTCTAA", "values": [{"measurement": "sensor-assay potency score (higher = more potent)", "setting": "[7]", "result": -0.0226}]}
{"sequence": "TTCATTGATTCTGAAAAGCTGA", "values": [{"measurement": "sensor-assay potency score (higher = more potent)", "setting": "[7]", "result": -0.364}]}
{"sequence": "TTGACGACGATTTCCTTGCCGT", "values": [{"measurement": "sensor-assay potency score (higher = more potent)", "setting": "[6]", "result": -0.222}]}
{"sequence": "ATAGTAGTCAATGTCGTTGTTG", "values": [{"measurement": "sensor-assay potency score (higher = more potent)", "setting": "[10]", "result": -0.487}]}
{"sequence": "TTGCTGTTTCTCACCTCTCCGT", "values": [{"measurement": "sensor-assay potency score (higher = more potent)", "setting": "[10]", "result": -0.669}]}
{"sequence": "TCTTTTGGAAACAACCTCCATT", "values": [{"measurement": "sensor-assay potency score (higher = more potent)", "setting": "[6]", "result": -0.288}]}
{"sequence": "TTAAATTTTAAAAACGTGCAGA", "values": [{"measurement": "sensor-assay potency score (higher = more potent)", "setting": "[7]", "result": -0.271}]}
{"sequence": "TTTCTTCTCTTTGCACAGCGGG", "values": [{"measurement": "sensor-assay potency score (higher = more potent)", "setting": "[8]", "result": -0.991}]}
{"sequence": "ATAGGTGTCATATGCCAGCTGG", "values": [{"measurement": "sensor-assay potency score (higher = more potent)", "setting": "[11]", "result": -0.725}]}
{"sequence": "TTAATAAGCACTCTCCACTAAT", "values": [{"measurement": "sensor-assay potency score (higher = more potent)", "setting": "[12]", "result": -1.04}]}
{"sequence": "TTGACTTCGTGATTATTCCCAT", "values": [{"measurement": "sensor-assay potency score (higher = more potent)", "setting": "[13]", "result": -0.191}]}
{"sequence": "TAAGACATTGAAAAACTTCTTT", "values": [{"measurement": "sensor-assay potency score (higher = more potent)", "setting": "[12]", "result": -0.164}]}
{"sequence": "TTGTCTTTTAAAACTAACTCTA", "values": [{"measurement": "sensor-assay potency score (higher = more potent)", "setting": "[13]", "result": -0.437}]}
{"sequence": "TAGTATTGAAAACTGATTCTGG", "values": [{"measurement": "sensor-assay potency score (higher = more potent)", "setting": "[13]", "result": 0.341}]}
{"sequence": "TTCTCTGTAAGATCCAGCCTTA", "values": [{"measurement": "sensor-assay potency score (higher = more potent)", "setting": "[12]", "result": -0.166}]}
{"sequence": "TTGGTTTCAAAATTCACCCGAC", "values": [{"measurement": "sensor-assay potency score (higher = more potent)", "setting": "[13]", "result": 0.408}]}
{"sequence": "TTTCTCTGTAAGATCCAGCCTT", "values": [{"measurement": "sensor-assay potency score (higher = more potent)", "setting": "[12]", "result": -0.286}]}
{"sequence": "TTCTCTCTTCCAGATCCTCTGG", "values": [{"measurement": "sensor-assay potency score (higher = more potent)", "setting": "[14]", "result": -0.645}]}
{"sequence": "TTGACCAGCTGAATGTGTCTTT", "values": [{"measurement": "sensor-assay potency score (higher = more potent)", "setting": "[13]", "result": 0.14}]}
{"sequence": "TTGACCTCCAGTGAAGTTCAGC", "values": [{"measurement": "sensor-assay potency score (higher = more potent)", "setting": "[12]", "result": -0.539}]}
{"sequence": "AAATTCTGGAACATTCTGCTGT", "values": [{"measurement": "sensor-assay potency score (higher = more potent)", "setting": "[12]", "result": 0.666}]}
{"sequence": "TTTAACTTTTCATTCATTGTAA", "values": [{"measurement": "sensor-assay potency score (higher = more potent)", "setting": "[12]", "result": 0.207}]}
{"sequence": "TCAAACTTGCTGTAGGACTGAT", "values": [{"measurement": "sensor-assay potency score (higher = more potent)", "setting": "[11]", "result": 0.205}]}
